Laboratory results reported in PubChem BioAssay AID602430 (NMMLSC, 2012).
Some of the results follow. Calls of active or inactive are those of the source.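 The calls were made as follows: active = repeat-averaged ratio response below 75% of DMSO, the collection mean minus 3 SD; inactive = the rest.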

target: ATP-binding cassette sub-family B member 6 (Homo sapiens) (UniProt Q9NP58); assay: ABCB6 transporter inhibitors, confirmation, K562-ABCB6 cells, flow cytometry, cherry pick 1 (AID 602430); conditions: K562-ABCB6 porphyrin accumulation, 1 h, at 10 µM, stronger effect = lower value;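 also: median porphyrin fluorescence at 575 nm with 488 nm excitation from mitochondria; lower ratio means less porphyrin signal so ABCB6 inhibition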
Sequence (Q9NP58 whole entry, looked up): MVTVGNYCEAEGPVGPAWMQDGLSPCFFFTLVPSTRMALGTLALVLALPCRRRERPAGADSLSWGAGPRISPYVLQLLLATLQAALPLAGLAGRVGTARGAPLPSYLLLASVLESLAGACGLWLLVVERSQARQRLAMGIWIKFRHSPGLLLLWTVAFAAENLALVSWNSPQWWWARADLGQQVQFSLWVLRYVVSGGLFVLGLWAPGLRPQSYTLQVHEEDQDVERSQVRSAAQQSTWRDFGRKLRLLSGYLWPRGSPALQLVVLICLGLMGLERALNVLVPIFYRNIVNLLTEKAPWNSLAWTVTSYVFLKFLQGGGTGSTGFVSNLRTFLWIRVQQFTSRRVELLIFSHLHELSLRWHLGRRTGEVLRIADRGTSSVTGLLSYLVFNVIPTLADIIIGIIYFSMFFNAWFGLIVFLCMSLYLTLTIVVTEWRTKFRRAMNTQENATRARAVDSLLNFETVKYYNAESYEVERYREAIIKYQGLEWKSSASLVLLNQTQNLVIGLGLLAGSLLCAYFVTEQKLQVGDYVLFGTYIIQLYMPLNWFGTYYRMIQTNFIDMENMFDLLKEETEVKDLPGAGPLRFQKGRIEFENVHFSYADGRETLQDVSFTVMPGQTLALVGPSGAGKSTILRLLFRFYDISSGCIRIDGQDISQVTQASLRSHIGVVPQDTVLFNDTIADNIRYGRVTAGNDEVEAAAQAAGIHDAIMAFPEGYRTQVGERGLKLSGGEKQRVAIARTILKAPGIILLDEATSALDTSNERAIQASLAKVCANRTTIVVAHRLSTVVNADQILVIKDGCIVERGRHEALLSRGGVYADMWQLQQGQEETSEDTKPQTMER

Ratio response (% of DMSO), inactive:
CC1(C)Cc2c(C#N)c(SCc3nc4ccccc4[nH]3)nc(N3CCOCC3)c2CO1 96%
COc1ccc(CCNC2=C(Cl)C(=O)N(Cc3ccccc3)C2=O)cc1OC 100%
O=C(COc1ccc(-n2cnnn2)cc1)Nc1ccccc1Cl 99%
Cc1cc(C)cc(NC(=O)NCc2ccccn2)c1 96%
Cc1nn(-c2ccccc2)c(C)c1C(=O)OCC(=O)NC(=O)NC1CCCCC1 97%
CCCOC(=O)C1=C(C)NC2=C(C(=O)C(C(=O)OC)C(C)C2)C1c1ccc(N(C)C)cc1 (centres undefined) 100%
CCOc1ccc(NC(=O)CC2NCCNC2=O)cc1 (centres undefined) 100%
COc1ccc(CCNS(=O)(=O)c2ccc(F)cc2)cc1OC 101%
O=C(c1ccc(Cl)cc1)c1cnc(Nc2ccccc2)s1 102%
CCS(=O)(=O)N1CCC(N2CCN(c3ccccc3)CC2)CC1 103%
CCn1c(COc2ccccc2)nnc1SCC(=O)Nc1ccc2c(c1)OCCO2 97%
CC(C(=O)Nc1ccc(F)c(F)c1F)N1CCCCCC1 (centres undefined) 101%
Cc1ccc(NC(=O)N2CCC(c3nc4c(nnn4Cc4c(F)cccc4Cl)c(=O)[nH]3)CC2)cc1 98%
Cc1cccc(NC(=O)c2nc(S(=O)(=O)Cc3ccccc3)ncc2Cl)c1 90%
CC1(C(=O)NS(=O)(=O)c2cccc(F)c2)CCN1C(=O)Cc1cc(F)ccc1F (centres undefined) 97%
O=C(Nn1cnc2ccccc2c1=O)c1ccc(F)cc1Cl 93%
Cc1cccc(N2CCN(C(=O)CCS(=O)(=O)c3ccc4c(c3)NC(=O)C(C)S4)CC2)c1C (centres undefined) 96%
O=C(Cc1cccs1)NCc1cccc(C(F)(F)F)c1 103%
COc1ccccc1C(=O)C(O)c1ccccc1OC (centres undefined) 102%
O=C1CCCC2=C1C(c1cccs1)n1nc(SCc3ccccc3)nc1N2 (centres undefined) 102%
OCCC1CN(Cc2cnc(-c3ccccc3)s2)CCN1CCc1ccccc1 (centres undefined) 102%
Cc1ccccc1NC(=O)C(C)OC(=O)CCC(=O)N(CC(C)C)c1c(N)n(CC(C)C)c(=O)[nH]c1=O (centres undefined) 101%
CCOC(=O)N1CCN(C(=O)CN(C2CCCCC2)S(C)(=O)=O)CC1 101%
Cc1ccccc1OCC(=O)Nc1nnc(S(=O)(=O)N2CCCC2)s1 101%
Cc1ccc2nc3c(cc(C(=O)NCCc4ccccc4)c(=N)n3CC3CCCO3)c(=O)n2c1 (centres undefined) 102%
CCC(=O)N1CCCC1(C)C(=O)Nc1ccc2c(c1)CCN2C(C)=O (centres undefined) 99%
Cc1ccc(Cl)cc1N1CCN(C(=O)c2cccc3c(=O)c(C)c(-c4ccccc4)oc23)CC1 102%
COc1cccc(N(CC(=O)N2CCc3ccccc3C2)S(C)(=O)=O)c1 100%
Cc1cccc(CS(=O)(=O)c2ncc(Cl)c(C(=O)Nc3ccc(F)cc3)n2)c1 89%
COc1cc2[nH]c(=S)n(Cc3ccc(F)cc3)c(=O)c2cc1OC 100%
O=C(NCCSc1ncc(-c2ccccc2)[nH]1)c1ccco1 102%
COC(=O)CNC(=O)c1cc(-c2ccncc2)nc2ccccc12 101%
Cc1ccc(SCC(=O)Nc2ncc(C)s2)cc1 103%
CC(C)C(=O)NCC(c1cccs1)S(=O)(=O)c1ccc(F)cc1 (centres undefined) 100%
